Sampled rows, rich in hits. Any-hit rate of the full collection: about 2.8%.
KCNH2 3.1 block – blocks the human KCNH2 3.1 channel isoform. U2OS KCNH2 3.1, thallium flux FluxOr; stronger effect = lower value. activity change, % (tested at about 1.8 µM). hit rate 0.95% among 340,000. AID 720553;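 active = maximum activity change below -70%; inconclusive = maximum activity change from -70% to -50%; inactive = maximum activity change above -50%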;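 also: thallium influx rate constant from kinetic fluorescence after stimulation buffer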
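FluxOr-based Tl+ influx in U2OS cells transduced with KCNH2 3.1 virus; rate constants normalized to DMSO controls.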
GLP1R cytotox – cytotoxicity counter-screen for GLP-1 receptor inverse agonists. HEK293 cAMP-luciferase reporter cells, luminescence, 24 h. Potency, µM (titrated, usually from 38.3 µM), usual class: inhibitors. hit rate 0.13% among 410,000. AID 624418;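 also: loss of luciferase light is scored as toxicity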
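Quantitative HTS format, 1536 wells, 200 cells/uL seeded. Compounds: 23 nL, 24 h, 37 °C. Detection: luciferase reagent, luminescence at 12 min RT; decreased signal taken as cytotoxic.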
KCNH2 WT inh – inhibitors of human wildtype KCNH2 potassium channel; Q12809; U2OS, BacMam KCNH2, thallium flux FluxOr; stronger effect = lower value; activity change, % at 1.84 µM; hit rate 0.37% among 340,000; AID 720551;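 active = maximum activity change below -70%; inconclusive = maximum activity change between -70% and -50%; inactive = maximum activity change above -50%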
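U2OS cells transduced with wild-type KCNH2 virus are loaded with FluxOr dye for 45 min, and thallium flux is measured in kinetic reads before and after stimulation buffer. Rate constants are normalized to DMSO controls.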
GLP-1R inv ag – GLP-1 receptor (human) inverse agonism; hit rate 1.6% among 410,000; Potency, µM (titrated, usually from 38.3 µM), actives largely listed as inhibitors; HEK293 GLP-1R CRE-luciferase, luminescence, 24 h; GLP-1R form is constitutively active; P43220; AID 624417; also: nearly all actives have a fitted effect of over 55% in size
Target sequence (P43220 whole entry, looked up): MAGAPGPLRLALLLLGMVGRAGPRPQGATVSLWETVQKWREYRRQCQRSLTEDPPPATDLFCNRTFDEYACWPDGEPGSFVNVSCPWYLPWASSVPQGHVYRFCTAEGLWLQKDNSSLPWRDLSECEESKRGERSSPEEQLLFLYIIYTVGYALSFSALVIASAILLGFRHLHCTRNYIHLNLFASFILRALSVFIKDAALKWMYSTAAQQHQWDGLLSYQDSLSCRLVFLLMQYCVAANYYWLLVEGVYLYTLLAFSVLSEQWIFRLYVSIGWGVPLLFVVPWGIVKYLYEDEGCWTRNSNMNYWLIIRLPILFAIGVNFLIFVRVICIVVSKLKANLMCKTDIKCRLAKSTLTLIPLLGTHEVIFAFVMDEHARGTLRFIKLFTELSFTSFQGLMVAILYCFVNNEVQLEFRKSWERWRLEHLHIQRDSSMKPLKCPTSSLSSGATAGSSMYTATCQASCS
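Inverse agonists were sought by their lowering of basal cAMP reporter luciferase output in HEK293 cells stably carrying constitutively active human GLP-1R, after 24 h compound treatment.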
GLS inh – glutaminase GLS (human) inhibition; O94925; GLS enzymatic activity, qHTS titration; Potency, µM (series often up to 45.5 µM), most hits filed as inhibitors; hit rate 0.21% among 410,000
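Enzyme dispensed in phosphate buffer (45 mM, pH 8.2, 0.02% Tween-20), compounds pinned in, then 1 mM L-glutamine solution and the glutamate oxidase–HRP–Amplex Red mix added; fluorescence read immediately and again after 30 min at room temperature.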
GLP1R ag – GLP-1 receptor (human) agonism; P43220; HEK293 GLP-1R CRE-luciferase, luminescence, 4-6 h; cells express a hypersensitive GLP-1R form; Potency, µM (top dose mostly 45.6 µM), usual class: activators; hit rate 0.007% among 380,000; AID 624172
A number is an active result; – = inactive; ? = inconclusive; · = no result shown. Unless noted, calls follow the shape of the dose curve; as a rule, active = well fitted curve in the direction sought with a large enough effect; inconclusive = small, poorly fitted or top-dose-only effect, or another doubt; inactive = no such curve, though single readings can be large; an effect the other way counts as inactive or inconclusive.

SMILES	KCNH2 3.1 block	GLP1R cytotox	KCNH2 WT inh	GLP-1R inv ag	GLS inh	GLP1R ag
Cc1ccc(N(CC(=O)Nc2cc(Cl)ccc2Oc2ccccc2)S(C)(=O)=O)c(C)c1	–	–	–	7.1µM	–	–
NC(=O)CC(NC(=O)c1ccccc1)c1ccc(NC2CCN(Cc3ccccc3)CC2)c([N+](=O)[O-])c1 (centres undefined)	–	–	–	–	–	–
Cc1ccc(C(=O)N/C(=C\c2ccc(-c3cccc([N+](=O)[O-])c3)o2)C(=O)NCCCN2CCOCC2)cc1	-185.9	?	–	?	–	–
Clc1ccccc1-c1nnc(SCc2nc(-c3ccccc3)no2)n1-c1ccccc1	·	–	·	10µM	–	·
CCC(=O)Nc1ccc(Nc2ccccc2)cc1	–	–	-82	–	–	–
CC(Sc1nnc(CN2CCCC2)n1Cc1ccccc1)C(=O)Nc1ccc(F)c(F)c1F (centres undefined)	–	–	–	5µM	–	–
O=C(COC(=O)c1nn(CCO)c(=O)c2ccccc12)Nc1ccc(Cl)c(Cl)c1	–	–	–	–	–	–
CCOC(=O)c1ccc(NC(=S)N(CCN2CCCCCC2)Cc2ccco2)cc1	-90	?	–	6.3µM	–	–
CC(=O)c1ccc(S(=O)(=O)N2Cc3ccccc3CC2C(=O)O)cc1 (centres undefined)	–	–	–	–	–	–
CC(C)(C)c1ccc(C(=O)NCC(=O)N2CCC3(CC2)NCCc2[nH]cnc23)cc1	–	–	–	–	–	–
CCOc1ccc(N2CC(c3nc4ccccc4n3CCCOc3ccc(OC)cc3)CC2=O)cc1 (centres undefined)	·	–	·	–	–	·
COC(=O)C1CCN(c2csc3ccc(C)cc3c2=O)CC1	·	–	·	–	–	·
CN(C)c1ccc(C(C(=O)NC2CCCCC2)N(Cc2ccco2)C(=O)c2snc(C(N)=O)c2N)cc1 (centres undefined)	–	?	–	2µM	–	–
Clc1ccc(CN2C3=NCCCN3c3ccccc32)cc1	?	–	–	?	–	–
CC(C)(C)c1cc(C(=O)NNc2cccc(Cl)c2)n(Cc2ccccc2)n1	–	–	–	1.3µM	?	–
CC(C)(C)OC(=O)N1CCC(Cc2cc(-c3cccc(Br)c3)no2)(C(=O)O)CC1	–	–	–	–	–	–
Cc1cc2n(n1)C(c1cn(-c3ccccc3)nc1C)Nc1c(C)cccc1-2 (centres undefined)	–	–	–	–	·	–
CCc1ccccc1NC(=O)Cn1nc(C(F)(F)F)c2c1CCCC2	·	–	·	–	–	–
CN1CCN(c2nc(C#N)cc(-c3ccccc3)n2)CC1	–	–	–	13µM	–	–
NC(COCc1ccccc1)c1csc(Nc2ccc(S(N)(=O)=O)cc2)n1 (centres undefined)	·	–	·	–	–	–
O=C(Nc1ccccc1)c1ccc2c(c1)OCCO2	–	–	–	–	–	–
O=C(c1cc([N+](=O)[O-])ccc1N1CCOCC1)N1CCN(c2ccc([N+](=O)[O-])cc2)CC1	-106.4	?	-124.6	?	–	–
COc1ccc(C(C(=O)NC2CCCC2)N(C(=O)c2ccoc2C)c2ccc(C)c(C)c2)cc1 (centres undefined)	·	–	–	10µM	–	–
Cc1nc(N)[nH]c(=O)c1CCCNc1ccc(CCC2(CCl)OCCO2)cc1	–	–	–	–	–	–
CC(C)(C)c1ccc(OCCCNC2CCCC2)cc1	–	?	–	10µM	–	–
SMILES	KCNH2 3.1 block	GLP1R cytotox	KCNH2 WT inh	GLP-1R inv ag	GLS inh	GLP1R ag
NC(=O)C1CCN(C(=O)COc2ccc3ccccc3c2Br)CC1	–	–	–	–	–	–
COc1ccc(CNC(=O)c2cc3c(=O)[nH]c4ccccc4c3n2C)c(OC)c1	·	–	·	–	–	·
Cn1c(=O)c2c(ncn2CCOc2cccc(Br)c2)n(C)c1=O	–	–	–	–	–	–
Cc1ccc(C(=O)N(C)CCOc2ccccc2)cc1S(=O)(=O)N1CCOCC1	–	–	–	–	–	–
Cc1nc2c(sc(=S)n2Cc2ccco2)c(=O)n1CC(=O)Nc1ccccc1	–	–	–	4.47µM	–	–
COc1cccc(C(=O)Nc2ccc(NC(=O)C3CCCCC3)nc2)c1	–	–	–	?	–	–
CCOc1ccccc1C(=O)Oc1cc(C)[nH]c(=O)c1[N+](=O)[O-]	–	–	–	–	–	–
Cc1ccc(C)c(Cn2c(=O)n(CCCC(=O)NCCc3ccc(Cl)cc3)c(=O)c3ccccc32)c1	·	–	·	–	–	–
Fc1ccc(-n2nnc(-c3cccnc3)n2)cc1	–	–	–	–	–	–
O=C(Nc1ccc(Br)cn1)c1cccc(C(=O)Nc2ccc(Br)cn2)c1	-77.0	–	–	–	–	–
O=C(NCc1ccco1)C(c1cccs1)N(C(=O)C1COc2ccccc2O1)c1cccc(O)c1 (centres undefined)	–	–	–	11µM	–	–
O=C(c1nn(Cc2ccccc2)c(=O)c2ccccc12)N1CCN(C/C=C/c2ccccc2)CC1	?	–	–	7.9µM	–	–
CN1CCN(S(=O)(=O)c2ccc(Cl)cc2)CC1	–	–	–	–	–	–
Cc1cc(C)n(-c2nc(NCCCO)c3c4c(sc3n2)CCCC4)n1	·	?	–	?	–	–
Cc1ccc(-c2cn3nc(N4CCCC(C(=O)NCc5ccccc5F)C4)sc3n2)cc1 (centres undefined)	·	–	·	–	–	·
CCCC(=O)N1CCC(Cc2ccccc2)CC1	–	–	–	–	–	–
COc1ccc(N/N=C(/N=Nc2nc(C)cc(=O)[nH]2)c2ccccc2)cc1	–	4µM	–	?	–	–
Oc1ccc(/C=N/Nc2nc(-c3cccnc3)nc3ccccc23)c(O)c1	–	?	–	?	–	–
S=c1[nH]nc(-c2ccc3ncccc3c2)n1-c1ccc2c(c1)OCCO2	–	–	–	–	6.3µM	–
COCCNC(=O)C1(C)Cc2c(-c3ccc4c(c3)OCO4)ccnc2O1 (centres undefined)	·	–	·	?	–	–
CCN(Cc1ccccc1)S(=O)(=O)c1ccc(C(=O)N(CCCN(C)C)c2nc3ccc(F)cc3s2)cc1	–	?	–	5.62µM	–	–
Cc1cccc(-n2ncc3c(NNC(=O)c4ccccc4Cl)ncnc32)c1	·	–	·	–	–	·
CC(C)[C@H](NC(=O)OC(C)(C)C)c1cc(C(=O)NCCc2c[nH]c3ccccc23)c(N)s1	·	–	·	–	·	·
Clc1cccc(N/N=C/c2ccc(N3CCOCC3)s2)c1	–	?	–	2.82µM	–	–
Cc1ccccc1N=C(NOCc1ccccc1)c1nonc1N	–	–	–	10µM	–	–
COc1ccc(OC)c(NC(=O)CC2SC(=Nc3ccc(F)cc3)N(CCC3=CCCCC3)C2=O)c1 (centres undefined)	–	–	–	4.5µM	–	–
NC(=O)C1CCN(CC(=O)Nc2nc(-c3ccccc3)cs2)CC1	–	–	–	–	–	–

High-throughput results: PubChem, National Center for Advancing Translational Sciences (NCATS)
